Source: PubChem BioAssay (EPA / NIEHS)
Inconclusive results are not listed. Activity calls are given as the source filed them. How the source made its calls, unless noted: active means hit-call score of the fitted dose curve at least 0.9, where 1 is the maximum; inactive means score below 0.9.

Experiments:
[1] = biological target: Oxysterols receptor LXR-alpha (Homo sapiens) (UniProt Q13133); test: ATG_LXRa_TRANS: Attagene TRANS-FACTORIAL HepG2 Assay for human Liver X Receptor alpha (LXRa) (AID 2282980; active means hit-call score of the fitted dose curve at least 0.9, where 1 is the maximum); conditions: HepG2 Attagene TRANS reporter, LXRa transactivation
Sequence of Oxysterols receptor LXR-alpha (Homo sapiens) (Q13133 whole entry, looked up, the tested form may be a part): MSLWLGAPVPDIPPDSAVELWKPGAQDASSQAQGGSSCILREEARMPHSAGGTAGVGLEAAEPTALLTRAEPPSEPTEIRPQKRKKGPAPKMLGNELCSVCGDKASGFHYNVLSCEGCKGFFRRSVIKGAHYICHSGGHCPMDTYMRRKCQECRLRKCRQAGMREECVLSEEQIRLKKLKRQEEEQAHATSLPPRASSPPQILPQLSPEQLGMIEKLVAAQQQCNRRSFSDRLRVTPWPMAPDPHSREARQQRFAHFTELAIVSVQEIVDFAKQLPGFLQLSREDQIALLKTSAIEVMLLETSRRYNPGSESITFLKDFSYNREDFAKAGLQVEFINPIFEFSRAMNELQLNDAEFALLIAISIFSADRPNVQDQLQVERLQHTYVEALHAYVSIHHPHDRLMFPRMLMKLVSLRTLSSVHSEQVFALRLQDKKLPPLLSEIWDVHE
Procedure, shortened: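 Read-out: reporter transcript levels by RT-PCR plus capillary electrophoresis, fluorescence intensity. Transiently transfected HepG2, exogenous NR-GAL4 chimera, GAL4-UAS reporters; 24 h compound exposure. Activity = increase over DMSO negative control.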

[2] = biological target: Nuclear receptor subfamily 4 group A member 2 (Homo sapiens) (UniProt P43354); test: ATG_NURR1_TRANS: Attagene TRANS-FACTORIAL HepG2 Assay for human Nuclear Receptor Related Protein 1 (NURR1) (AID 2282985; active means hit-call score of the fitted dose curve at least 0.9, where 1 is the maximum); conditions: HepG2 Attagene TRANS reporter, mRNA readout
Sequence of Nuclear receptor subfamily 4 group A member 2 (Homo sapiens) (P43354 whole entry, looked up, the tested form may be a part): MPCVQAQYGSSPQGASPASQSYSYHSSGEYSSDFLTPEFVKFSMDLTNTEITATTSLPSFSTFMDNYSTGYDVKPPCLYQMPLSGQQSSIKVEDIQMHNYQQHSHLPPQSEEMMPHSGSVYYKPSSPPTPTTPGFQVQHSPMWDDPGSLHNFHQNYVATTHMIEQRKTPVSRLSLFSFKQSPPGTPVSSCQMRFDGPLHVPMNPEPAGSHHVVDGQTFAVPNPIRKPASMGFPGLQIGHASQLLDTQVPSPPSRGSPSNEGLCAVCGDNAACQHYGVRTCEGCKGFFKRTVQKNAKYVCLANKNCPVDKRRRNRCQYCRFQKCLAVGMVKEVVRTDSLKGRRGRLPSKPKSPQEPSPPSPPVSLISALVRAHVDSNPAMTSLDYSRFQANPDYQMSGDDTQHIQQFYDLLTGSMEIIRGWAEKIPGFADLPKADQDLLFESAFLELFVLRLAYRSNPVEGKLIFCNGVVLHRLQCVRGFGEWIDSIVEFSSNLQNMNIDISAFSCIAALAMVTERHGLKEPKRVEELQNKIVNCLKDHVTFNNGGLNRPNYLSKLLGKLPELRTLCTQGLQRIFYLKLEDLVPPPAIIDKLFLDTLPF
Procedure, shortened: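 Reporter transcript induction, measured by RT-PCR with fluorescent labelling, HpaI digestion and capillary electrophoresis, after 24 hr dosing of human HepG2 cells transiently expressing an exogenous NR-Gal4 fusion with GAL4-UAS-driven reporters; DMSO as baseline.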

[3] = biological target: Nuclear respiratory factor 1 (Homo sapiens) (UniProt Q16656); test: ATG_NRF1_CIS: Attagene CIS-FACTORIAL HepG2 Assay for human Nuclear Respiratory Factor 1 (NRF1) Orphan Gene (AID 2282987); conditions: HepG2 NRF1 cis-element reporter, Attagene multiplex; actives raise or lower the signal
Sequence of Nuclear respiratory factor 1 (Homo sapiens) (Q16656 whole entry, looked up): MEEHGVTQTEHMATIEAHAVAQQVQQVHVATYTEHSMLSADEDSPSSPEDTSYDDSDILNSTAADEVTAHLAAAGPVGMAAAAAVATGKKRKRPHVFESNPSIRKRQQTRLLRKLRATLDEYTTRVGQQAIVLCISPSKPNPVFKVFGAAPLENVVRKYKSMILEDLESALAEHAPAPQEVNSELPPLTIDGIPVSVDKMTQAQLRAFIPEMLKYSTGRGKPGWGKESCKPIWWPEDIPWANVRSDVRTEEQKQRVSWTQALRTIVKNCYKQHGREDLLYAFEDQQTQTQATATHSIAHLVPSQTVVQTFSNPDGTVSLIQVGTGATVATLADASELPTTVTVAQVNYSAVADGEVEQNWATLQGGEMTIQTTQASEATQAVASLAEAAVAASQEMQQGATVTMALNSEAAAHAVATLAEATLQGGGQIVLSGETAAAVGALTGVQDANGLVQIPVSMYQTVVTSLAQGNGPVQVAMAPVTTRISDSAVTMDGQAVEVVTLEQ
Procedure, shortened: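 Multiplexed cis-reporter assay, HepG2 cells, 24 h treatment. Total RNA → oligo(dT) RT → PCR with reporter-specific primers → 6-FAM primer extension → HpaI cut → CE. Bidirectional fit vs DMSO.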

[4] = ATG_NFI_CIS: Attagene CIS-FACTORIAL HepG2 Assay for human Nuclear Factor I (NFI) (AID 2282989); conditions: HepG2 cis-regulatory reporter, NFI response element transcription; actives raise or lower the signal
Procedure, shortened: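 Read-out: reporter mRNA via RT-PCR plus capillary electrophoresis with fluorescence detection. Transiently transfected HepG2 (endogenous TF activity on cis promoters), 24 h compound exposure; gain or loss of signal fitted against DMSO.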

[5] = ATG_NF_kB_CIS: Attagene CIS-FACTORIAL HepG2 Assay for human Nuclear Factor Kappa B (NF-kB) (AID 2282991); conditions: HepG2 Attagene cis-factorial NF-kB reporter mRNA; actives raise or lower the signal
Procedure, shortened: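 Transient MRTU transfection of human HepG2 liver cells → 24 h chemical exposure → total RNA, oligo(dT) RT → PCR, 6-FAM primer extension, HpaI digest 2 h 37 C → CE fragment analysis. Bidirectional fitting, DMSO negative control.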

[6] = ATG_NRF2_ARE_CIS: Attagene CIS-FACTORIAL HepG2 Assay for human Nuclear Factor Erythroid 2 Related Factor 2 (NFR2) response to Antioxidant Response Elements (ARE) (AID 2282992); conditions: HepG2 Attagene ARE/NRF2 reporter, transcription factor activity; actives raise or lower the signal;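 on AC50: reporter mRNA level measured by RT-PCR and capillary electrophoresis fluorescence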
Procedure, shortened: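 Endogenous transcription factor activity in human liver HepG2 cells is tracked via a cis-element-driven reporter within a multiplexed set. mRNA induction is read by RT-PCR and capillary electrophoresis after 24 h, with DMSO as baseline.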

[7] = ATG_Oct_MLP_CIS: Attagene CIS-FACTORIAL HepG2 Assay for human Octamer-Binding Transcription Factor (Oct) (AID 2282993); conditions: HepG2 Attagene cis-factorial Oct reporter, mRNA; actives raise or lower the signal
Procedure, shortened: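 Read-out: reporter mRNA via RT-PCR plus capillary electrophoresis of 6-FAM-labelled fragments. Transiently transfected HepG2, 24 h exposure, endogenous TF activity on cis elements. Gain or loss of signal fitted relative to DMSO.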

[8] = biological target: Cellular tumor antigen p53 (Homo sapiens) (UniProt P04637); test: ATG_p53_CIS: Attagene CIS-FACTORIAL HepG2 Assay for human p53 Transcription Factor (AID 2282994); conditions: HepG2 p53 cis-element reporter, Attagene mRNA; actives raise or lower the signal
Sequence of Cellular tumor antigen p53 (Homo sapiens) (P04637 whole entry, looked up, the tested form may be a part): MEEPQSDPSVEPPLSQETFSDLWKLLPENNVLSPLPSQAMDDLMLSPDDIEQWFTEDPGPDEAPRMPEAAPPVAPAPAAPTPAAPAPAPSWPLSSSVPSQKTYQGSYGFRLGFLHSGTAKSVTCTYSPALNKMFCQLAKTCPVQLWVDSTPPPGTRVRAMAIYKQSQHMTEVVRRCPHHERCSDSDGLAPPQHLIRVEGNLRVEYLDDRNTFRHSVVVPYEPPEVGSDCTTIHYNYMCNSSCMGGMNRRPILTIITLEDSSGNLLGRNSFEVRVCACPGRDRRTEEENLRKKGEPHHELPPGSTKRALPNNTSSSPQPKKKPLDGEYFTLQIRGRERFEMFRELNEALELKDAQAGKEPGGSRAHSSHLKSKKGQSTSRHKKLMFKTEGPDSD
Procedure, shortened: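 Steps: transfect HepG2 with multiplexed cis reporter constructs; dose chemicals 24 h; extract RNA, reverse-transcribe, PCR-amplify reporter sequences; FAM-label, HpaI-digest, resolve fragments by CE. Activity fitted both directions relative to DMSO.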

[9] = BSK_3C_TissueFactor: BioMAP Diversity Plus: 3C Assay for Tissue Factor Biomarker Activity (AID 2282997); conditions: BioMAP 3C HUVEC, tissue factor biomarker readout; actives raise or lower the signal
Procedure, shortened: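 HUVEC, 3C system, 24 h post-dose; Tissue Factor by ELISA; bidirectional fit vs DMSO baseline.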

[10] = BSK_3C_uPAR: BioMAP Diversity Plus: 3C Assay for Urokinase-type plasminogen activator receptor (uPAR) Biomarker Activity (AID 2282998); conditions: BioMAP 3C HUVEC, uPAR biomarker ELISA; actives raise or lower the signal
Procedure, shortened: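 HUVEC primary cells; 24 h post-dose; uPAR by ELISA; gain or loss of signal fitted bidirectionally vs DMSO baseline.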

[11] = BSK_3C_VCAM1: BioMAP Diversity Plus: 3C Assay for Vascular cell adhesion molecule 1 (VCAM1) Biomarker Activity (AID 2282999); conditions: BioMAP 3C HUVEC, VCAM1 ELISA, cytokine-stimulated; actives raise or lower the signal
Procedure, shortened: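 Activity fitted in both directions relative to DMSO, with ELISA measurement of the surface marker on primary HUVEC (3C) at 24 h post-treatment; parallel SRB staining (0.1% SRB, TCA-fixed, 560 nm) flagged overt cytotoxicity.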

[12] = biological target: human Peroxisome Proliferator-activated Receptor delta (PPARd), PPARD (gene 5467) (UniProt Q03181); test: ATG_PPARd_TRANS: Attagene TRANS-FACTORIAL HepG2 Assay for human Peroxisome Proliferator-activated Receptor delta (PPARd) (AID 2283002; active means hit-call score of the fitted dose curve at least 0.9, where 1 is the maximum)
Sequence of human Peroxisome Proliferator-activated Receptor delta (PPARd), PPARD (gene 5467) (Q03181 whole entry, looked up, the tested form may be a part): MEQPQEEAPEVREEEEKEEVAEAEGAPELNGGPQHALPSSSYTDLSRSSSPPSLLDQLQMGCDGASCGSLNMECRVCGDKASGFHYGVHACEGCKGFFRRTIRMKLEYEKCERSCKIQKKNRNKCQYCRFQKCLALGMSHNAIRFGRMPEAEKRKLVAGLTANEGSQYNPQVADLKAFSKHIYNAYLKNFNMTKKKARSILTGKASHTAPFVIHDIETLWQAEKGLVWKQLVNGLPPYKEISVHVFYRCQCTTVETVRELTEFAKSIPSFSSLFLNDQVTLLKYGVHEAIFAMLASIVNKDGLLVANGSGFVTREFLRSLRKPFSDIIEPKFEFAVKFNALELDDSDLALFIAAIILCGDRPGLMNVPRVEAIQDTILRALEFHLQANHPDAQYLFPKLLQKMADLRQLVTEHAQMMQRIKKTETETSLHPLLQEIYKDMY
Procedure, shortened: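 Read-out is induced reporter mRNA, quantified by RT-PCR with fluorescent labelling and capillary electrophoresis after 24 h dosing. Cells are HepG2 transiently carrying multiple GAL4-UAS reporter units driven by exogenous NR-GAL4 chimeras; DMSO serves as baseline.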

[13] = biological target: Oxysterols receptor LXR-beta (Homo sapiens) (UniProt P55055); test: ATG_LXRb_TRANS: Attagene TRANS-FACTORIAL HepG2 Assay for human Liver X Receptor beta (LXRb) (AID 2282981; active means hit-call score of the fitted dose curve at least 0.9, where 1 is the maximum); conditions: HepG2 Attagene TRANS GAL4-LXRb reporter, mRNA
Sequence of Oxysterols receptor LXR-beta (Homo sapiens) (P55055 whole entry, looked up, the tested form may be a part): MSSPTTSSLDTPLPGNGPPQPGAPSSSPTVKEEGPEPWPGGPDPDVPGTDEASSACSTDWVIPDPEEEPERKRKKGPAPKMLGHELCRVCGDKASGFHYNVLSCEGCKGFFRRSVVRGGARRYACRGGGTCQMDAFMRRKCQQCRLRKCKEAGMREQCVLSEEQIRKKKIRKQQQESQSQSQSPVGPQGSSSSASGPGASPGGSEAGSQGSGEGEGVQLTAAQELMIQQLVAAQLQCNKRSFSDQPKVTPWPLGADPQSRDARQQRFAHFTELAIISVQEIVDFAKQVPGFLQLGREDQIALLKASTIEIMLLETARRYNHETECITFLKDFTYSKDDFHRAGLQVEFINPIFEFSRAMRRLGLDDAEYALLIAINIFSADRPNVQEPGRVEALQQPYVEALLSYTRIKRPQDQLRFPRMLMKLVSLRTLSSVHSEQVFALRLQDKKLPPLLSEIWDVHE
Procedure, shortened: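 After 24 h chemical treatment of transfected HepG2 cells carrying exogenous NR-Gal4 chimeras, reporter mRNA was quantified by fluorescent RT-PCR and capillary electrophoresis; activity taken as increase over DMSO controls.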

[14] = ATG_M_06_TRANS: Attagene TRANS-FACTORIAL HepG2 Assay for M06 Transcription Factor (Internal Marker) (AID 2282983; active means hit-call score of the fitted dose curve at least 0.9, where 1 is the maximum); conditions: HepG2 Attagene TRANS M06 internal marker reporter
Procedure, shortened: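 Read-out: fluorescent reporter cDNA fragments resolved by capillary electrophoresis after RT-PCR and HpaI cut. Source cells were HepG2 carrying transfected multi-reporter GAL4 constructs, dosed 24 h. Increase over DMSO control analysed.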

[15] = biological target: Transcriptional activator Myb (Homo sapiens) (UniProt P10242); test: ATG_Myb_CIS: Attagene CIS-FACTORIAL HepG2 Assay for human Myeloblastosis (Myb) Proto-Oncogene Transcription Factor (AID 2282986); conditions: HepG2 Attagene CIS-FACTORIAL Myb reporter transcription; actives raise or lower the signal
Sequence of Transcriptional activator Myb (Homo sapiens) (P10242 whole entry, looked up): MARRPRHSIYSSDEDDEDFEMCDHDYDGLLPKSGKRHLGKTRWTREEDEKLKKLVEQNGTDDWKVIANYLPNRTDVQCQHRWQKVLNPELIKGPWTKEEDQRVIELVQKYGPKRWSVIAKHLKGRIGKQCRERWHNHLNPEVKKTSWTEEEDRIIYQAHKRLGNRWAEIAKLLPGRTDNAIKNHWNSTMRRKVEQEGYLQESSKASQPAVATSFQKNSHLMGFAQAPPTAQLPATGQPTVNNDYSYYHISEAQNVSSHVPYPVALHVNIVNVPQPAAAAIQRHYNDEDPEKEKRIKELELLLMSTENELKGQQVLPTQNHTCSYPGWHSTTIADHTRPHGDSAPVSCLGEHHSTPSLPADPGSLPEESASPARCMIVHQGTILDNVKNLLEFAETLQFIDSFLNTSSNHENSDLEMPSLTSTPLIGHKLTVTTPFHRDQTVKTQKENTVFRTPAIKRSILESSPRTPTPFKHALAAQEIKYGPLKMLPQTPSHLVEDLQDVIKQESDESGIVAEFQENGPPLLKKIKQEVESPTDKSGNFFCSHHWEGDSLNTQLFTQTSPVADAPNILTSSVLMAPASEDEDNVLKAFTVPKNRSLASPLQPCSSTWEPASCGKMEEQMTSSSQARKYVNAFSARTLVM
Procedure, shortened: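 Reporter transcript levels, quantified by fluorescent RT-PCR and capillary electrophoresis, serve as the read-out. Transfected HepG2 cells carrying cis-promoter reporter units are dosed for 24 hours, and curves are fitted bidirectionally against DMSO controls.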

[16] = biological target: Myc proto-oncogene protein (Homo sapiens) (UniProt P01106); test: ATG_Myc_CIS: Attagene CIS-FACTORIAL HepG2 Assay for human Myelocytomatosis (Myc) Proto-Oncogene Transcription Factor (AID 2282990); conditions: HepG2, Attagene cis-reporter transcription factor activity; actives raise or lower the signal
Sequence of Myc proto-oncogene protein (Homo sapiens) (P01106 whole entry, looked up, the tested form may be a part): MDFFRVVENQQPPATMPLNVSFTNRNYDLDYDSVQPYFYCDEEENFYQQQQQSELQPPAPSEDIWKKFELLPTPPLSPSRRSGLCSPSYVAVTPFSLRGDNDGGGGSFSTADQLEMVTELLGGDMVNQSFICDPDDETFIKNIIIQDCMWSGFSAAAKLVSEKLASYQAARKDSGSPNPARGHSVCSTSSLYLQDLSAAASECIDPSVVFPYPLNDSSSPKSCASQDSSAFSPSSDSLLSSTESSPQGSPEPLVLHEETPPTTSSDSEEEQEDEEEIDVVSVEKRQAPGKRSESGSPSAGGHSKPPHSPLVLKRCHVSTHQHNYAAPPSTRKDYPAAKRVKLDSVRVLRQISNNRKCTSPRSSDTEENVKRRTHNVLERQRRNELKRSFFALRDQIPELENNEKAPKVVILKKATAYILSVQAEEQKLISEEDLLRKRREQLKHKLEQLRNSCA
Procedure, shortened: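 After 24 h chemical treatment of HepG2 cells carrying multiplexed cis-regulated reporter constructs, reporter transcripts quantified by RT-PCR and capillary electrophoresis of fluorescent fragments. Gain or loss fitted against DMSO baseline.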

[17] = BSK_4H_Eotaxin3: BioMAP Diversity Plus: 4H Assay for Eotaxin 3 Biomarker Activity (AID 2283000); conditions: primary human endothelial cells (HUVEC); actives raise or lower the signal
Procedure, shortened: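 Readout is Eotaxin-3 (CCL26) level by ELISA in primary human umbilical vein endothelial cells harvested 24 h after chemical exposure; activity fitted in both directions against DMSO control.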

[18] = biological target: human Peroxisome Proliferator-activated Receptor alpha (PPARa), PPARA (gene 5465) (UniProt Q07869); test: ATG_PPARa_TRANS: Attagene TRANS-FACTORIAL HepG2 Assay for human Peroxisome Proliferator-activated Receptor alpha (PPARa) (AID 2283001; active means hit-call score of the fitted dose curve at least 0.9, where 1 is the maximum;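 on AC50: potency for gain of reporter signal over DMSO so agonist or activator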)
Sequence of human Peroxisome Proliferator-activated Receptor alpha (PPARa), PPARA (gene 5465) (Q07869 whole entry, looked up, the tested form may be a part): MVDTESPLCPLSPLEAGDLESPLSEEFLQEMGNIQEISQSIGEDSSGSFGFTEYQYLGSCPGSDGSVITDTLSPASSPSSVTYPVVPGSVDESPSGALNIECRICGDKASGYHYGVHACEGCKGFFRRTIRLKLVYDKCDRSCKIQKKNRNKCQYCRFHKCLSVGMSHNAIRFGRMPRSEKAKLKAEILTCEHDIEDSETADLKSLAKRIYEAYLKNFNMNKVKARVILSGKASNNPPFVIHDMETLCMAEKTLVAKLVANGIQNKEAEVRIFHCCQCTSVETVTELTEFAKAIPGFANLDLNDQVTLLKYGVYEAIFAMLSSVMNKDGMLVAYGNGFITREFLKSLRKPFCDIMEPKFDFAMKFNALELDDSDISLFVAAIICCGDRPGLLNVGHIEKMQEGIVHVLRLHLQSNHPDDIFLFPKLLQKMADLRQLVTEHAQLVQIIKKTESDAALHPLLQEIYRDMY
Procedure, shortened: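 Reporter transcripts quantified by RT-PCR plus capillary electrophoresis after 24 h treatment, fitted upward relative to DMSO. Cells: human HepG2 transiently carrying multiple GAL4-UAS reporter units driven by NR-Gal4 chimeras.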

[19] = ATG_M_32_TRANS: Attagene TRANS-FACTORIAL HepG2 Assay for M32 Transcription Factor (Internal Marker) (AID 2282984; active means hit-call score of the fitted dose curve at least 0.9, where 1 is the maximum); conditions: HepG2 Attagene TRANS M32 internal marker reporter
Procedure, shortened: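 Internal background reporter in transfected HepG2: after 24 h chemical exposure, RNA reverse-transcribed, reporter cDNA amplified, fluorescently labelled and HpaI-cut, then sized by capillary electrophoresis. Gain of signal fitted against DMSO control.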

Measured: AC50

CC(O)CN(CCN(CC(C)O)CC(C)O)CC(C)O (stereo not drawn)
not listed: [13] | [14] | [15] | [16] | [17] | [18] | [19]
inactive: all other assays above

CC[C@H]1CC[C@H](NCc2cc3c(cc2OC)[C@H]2C[C@H]2C(=O)N3C)[C@H](c2ccccc2)N1
active: [4] 46.5 µM | [5] 45.2 µM | [7] 64.3 µM | [8] 100 µM
not listed: [1] | [19]
inactive: all other assays above

CCOC(=O)CC(CC(=O)OCC)(OC(C)=O)C(=O)OCC
active: [6] 61.4 µM
not listed: [12] | [13] | [14] | [15] | [17]
inactive: all other assays above

Cc1ccc(S(=O)(=O)O)cc1C
not listed: [5] | [13] | [14]
inactive: all other assays above

O=C(NS(=O)(=O)/C=C/c1ccccc1)c1ccc(F)cc1Cl
not listed: [12] | [13] | [14] | [17]
inactive: all other assays above

CCC(C)(C)C(=O)O[C@H]1C[C@@H](C)C=C2C=C[C@H](C)[C@H](CC[C@@H]3C[C@@H](O)CC(=O)O3)[C@H]21
inactive: [1] | [3] | [4] | [6] | [7] | [8] | [18] | [12]
active: [9] 20 µM | [10] 16.9 µM | [11] 29.9 µM | [17] 34.5 µM

O=C(O)c1cc(N=Nc2ccc(S(=O)(=O)Nc3ccccn3)cc2)ccc1O
not listed: [2] | [13] | [14] | [16] | [17] | [18]
inactive: all other assays above

CC(C)=CCCC(C)=CC=O
active: [2] 100 µM | [6] 62.4 µM | [18] 58.6 µM
not listed: [5] | [13] | [14] | [15] | [16]
inactive: all other assays above
